CHX counter: Cycloheximide Counterscreen for Small Molecule Inhibitors of Shiga Toxin | max response, % | AID 2314, 2010 | actives 12% (n = 300,000) | cell reporter, cycloheximide protein synthesis inhibition counterscreen; in the data active means max response mostly above about 13%, no sharp cut-off; inactive means mostly below about 14%; further: read at 38.3 µM for the half of the compounds with a filed dose
LASV entry inh: qHTS for Inhibitors of binding or entry into cells for Lassa Virus; Lassa virus pseudotype entry inhibition, cell reporter; Potency, µM (highest dose often 37.9 µM), hits mostly inhibitors; actives 1.2% (n = 300,000); AID 540256, 2011; calls by dose curve; tested in HEK293 cells; further: nearly all actives have a fitted effect of over 50% in size
Shiga inhibitor: A qHTS for Small Molecule Inhibitors of Shiga Toxin. Vero cells, Shiga toxin protein synthesis inhibition reporter. actives 9.2% (n = 290,000). inhibition, % at 38.7 µM; in the data active means inhibition mostly above about 28%, no sharp cut-off; inactive means mostly below about 43%
MARV entry inh: qHTS for inhibitors of binding or entry into cells for Marburg Virus; Potency, µM (doses to about 37.8 µM), most hits filed as inhibitors; AID 540276, 2011; Marburg virus pseudotyped entry inhibition, cell reporter; actives 1.8% (n = 300,000); calls by dose curve; tested in HEK293 cells
Numbers stand for hits; . = inactive; ? = inconclusive; / = no result given; ! = a repeat was not active. Shown are actives, neighbours in structure and some others; about 12% of the full set was active somewhere.

SMILES	CHX counter	LASV entry inh	Shiga inhibitor	MARV entry inh
Cc1ccc(OCC(=O)Nc2ccc3c(c2)OCO3)c(C)c1	.	?	.	?
COC(=O)C(O)(c1ccc(NC(=O)c2cccs2)cc1)C(F)(F)F (centres undefined)	33	/	72	/
N#CC1=C(N)NC(SCC(=O)O)=C(C#N)C12CCCC2	.	.	.	.
O=C(NCCc1cccc(Cl)c1)c1ccc2c(c1)OCO2	32	/	56	/
O=C1NC(c2ccccc2Br)=N/C1=C\c1ccco1	48	/	125	/
CCOC(=O)c1cc(-c2ccc(OC)c(S(=O)(=O)NC3CCCCC3)c2)on1	/	.	/	/
CSc1ccccc1C(=O)Nc1cc2c(cc1C(=O)O)OCCCO2	.	.	.	.
CCCc1c(C)c2cccc(C)c2[nH]c1=O	.	.	.	.
Cn1ncc2c1ncn1nc(COc3ccc4ccccc4c3)nc21	39.9	.	.	.
COc1cccc(-n2ccnc2SCC(=O)Nc2nc3ccc(C)cc3s2)c1	/	.	/	/
O=C(COC(=O)c1cc(S(=O)(=O)N2CCCCC2)ccc1N1CCOCC1)c1ccccc1	/	.	/	?
Cc1c(F)cccc1NS(=O)(=O)c1ccc2c(c1)NC(=O)CO2	.	?	.	?
CCC(=O)Nc1cc2c3c(c1)CCN3C(=O)CC2	.	/	.	/
Cc1ccc(-c2nc3ccccc3s2)cc1NC(=S)NC(=O)c1ccccc1	34	.	187	.
O=C1NC(c2cccc(Br)c2)=N/C1=C\c1ccco1	70	.	86	.
COc1ccc(Br)cc1CN(C)C(C)C(=O)Nc1cc([N+](=O)[O-])ccc1OC (centres undefined)	.	.	.	14.1µM
CCOc1ccc2oc(C(=O)N(C)CC(=O)Nc3ccc(OCC)c(OCC)c3)c(C)c2c1	/	.	/	.
CC1CC(C)CN(C(=O)Cn2nnc(-c3ccccc3)n2)C1 (centres undefined)	.	.	.	.
O=C(Cn1ccc([N+](=O)[O-])n1)N1CCCc2ccccc21	54.0	.	127.0	.
O=C(Nc1nc2ccc(F)cc2s1)C1=COCCO1	/	2.8µM	/	?
CCOc1ccc(OCCSc2nc3ccccc3c(=O)[nH]2)cc1	.	.	.	.
CCN(CC)c1ccc(C=Nc2ccccc2)c(O)c1	.	.	.	?
COC(c1ccccc1)c1nnc(CCC(=O)N(C)CCCC2CCCC2)o1 (centres undefined)	26.9	.	46.3	.
O=C(Nc1ccc2c(c1)OCO2)N1CCN(c2cccc(C(F)(F)F)c2)CC1	11.6	.	26.7	?
Cc1ccccc1-c1noc(-c2ccccc2C(=O)NCc2ccco2)n1	18	.	60	?
SMILES	CHX counter	LASV entry inh	Shiga inhibitor	MARV entry inh
COC(=O)c1cc(C(=O)OCC(=O)N(C)c2ccccc2)cc([N+](=O)[O-])c1	.	.	.	.
CCOC(=O)Nc1ccc2c(C)cc(=O)oc2c1	30	?	60	.
CC(N)C(=O)OC(C)(C)Cc1ccc(Cl)cc1 (centres undefined)	/	?	/	10µM!
CC(/C=C/c1ccccc1)=N/NC(=O)Cn1nnc(N)n1	.	.	.	.
N#CCN(C(=O)COC(=O)CCCNC(=O)c1ccc(Cl)cc1)c1ccccc1	/	.	/	?
O=C(CCC(=O)N1CCN(Cc2ccccc2)CC1)Nc1nnc(C2CCCCC2)s1	.	/	.	/
Cc1ccc(-c2nnn(CC(=O)N(CC(=O)NC3CCCC3)c3ccc(F)c(Cl)c3)n2)o1	.	.	.	?
NC(=O)c1ccc(Oc2ccc3c(c2)CCC3)c([N+](=O)[O-])c1	.	.	.	.
CCCCN1CN=C(Nc2nc3ccccc3o2)NC1	62	.	116	.
COc1ccc2oc(C(=O)OCC(=O)c3ccc4c(c3)OCCO4)c(C)c2c1	.	16µM	.	?
CC(Oc1ccc2c3c(c(=O)oc2c1)CCC3)C(=O)NC1CCN(Cc2ccccc2)CC1 (centres undefined)	.	/	.	/
O=C(Nc1cccnc1)c1ccc(-c2cc(Cl)ccc2Cl)o1	21.7	.	.	.
Cc1cc2ccccn2c1C(=O)c1ccc(NN)c([N+](=O)[O-])c1	.	?	.	8.9µM
COc1ccc(-c2nnc(-c3ccccc3O)o2)cc1	45	?	63	?
N#C/C(=C\c1ccccc1OCC(=O)O)c1nc2ccccc2[nH]1	8.3	/	.	/
CC1(C)CC(=O)c2cnc(NC(=O)c3ccco3)nc2C1	.	.	84	.
